# Compound activity as filed in PubChem.
# Most compounds without a hit are left out; they make up all but 19% or so of the library.
# KB-V1 MDR tox: qHTS assay for MDR1-selective chemotherapeutics: Primary screen using the drug-selected MDR subline cells KB-V1; Potency, µM (doses to about 46.1 µM), usual class: cytotoxic; KB-V1 MDR cells viability, CellTiter-Glo, 72 h; actives 3.4% (n = 400,000); also: nearly all actives have a fitted effect of over 60% in size
#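 qHTS viability screen in drug-selected KB-V1 MDR cells: 72 h compound treatment at 37 degrees C, ATP luminescence end point.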
# KB-3-1 cytotox: qHTS assay for MDR1-selective chemotherapeutics: Primary screen using the parental adenocarcinoma cell KB-3-1 | KB-3-1 viability, CellTiter-Glo ATP luminescence, 72 h | Potency, µM (doses to about 46.1 µM), usual class: cytotoxic | actives 1.4% (n = 400,000) | AID 1347075, 2019; also: nearly all actives have a fitted effect of over 60% in size
#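 Cytotoxicity in the drug-sensitive parental line KB-3-1 was scored as loss of CellTiter-Glo luminescence following 72 h incubation with compound. Values come from curve fitting of normalized concentration-response data.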
# HT1080NT lethal: qHTS for induction of synthetic lethality in tumor cells producing 2HG: qHTS for the HT-1080-NT fibrosarcoma cell line. actives 1.6% (n = 360,000). Potency, µM (top dose mostly 46.1 µM), inactives show at the top dose activity, negative = less viability, usual class: cytotoxic. HT-1080-NT fibrosarcoma viability, CellTiter-Glo ATP luminescence, 48 h;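 also: NT is the 2HG producing partner of a matched IDH1 knockdown line; 0% = DMSO-treated cells and -100% = media-only wells without cells; nearly all actives have a fitted effect of over 55% in size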
#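 Compounds were tested in concentration-response format on HT-1080-NT cells for 48 hours at 37 degrees C. Cell viability came from CellTiter-Glo luminescence; curves were classified by r2, response magnitude and activity.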
# DT40 TDP1 no CPT: qHTS for Inhibitors of human tyrosyl-DNA phosphodiesterase 1 (TDP1): qHTS in cells in absence of CPT; DT40 Tdp1-/- hTDP1 cells, no CPT, ATP luminescence, 48 h; Potency, µM (top dose mostly 46.2 µM), inactives show top-dose activity change, negative = growth inhibition, usual class: inhibitors; actives 15% (n = 420,000); AID 686978, 2013; also: nearly all actives have a fitted effect of over 55% in size
#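 Growth of hTDP1-complemented DT40 Tdp1-knockout cells is measured by ATP luminescence after at least 48 hr compound exposure at 37 °C, with DMSO substituting for the 20 nM CPT used in the parallel screen.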
# HT1080 IDH1KD tx: qHTS for induction of synthetic lethality in tumor cells producing 2HG: qHTS for the HT-1080-IDH1KD cell line; actives 2% (n = 360,000); Potency, µM (titrated, usually from 46.1 µM), for inactives: top-dose activity, negative = toxicity, actives largely listed as cytotoxic; HT-1080 IDH1 knockdown viability, ATP luminescence, 48 h;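 also: 0% = DMSO wells and -100% = cell-free medium wells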
#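 % activity derives from luminescence (CellTiter-Glo), normalised to DMSO and no-cell wells. HT-1080-IDH1KD cells, 750/well, had 48 h compound exposure at 37 °C.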
# TDP1 cell CPT: qHTS for Inhibitors of human tyrosyl-DNA phosphodiesterase 1 (TDP1): qHTS in cells in presence of CPT | chicken DT40 Tdp1-/-;hTDP1 cells + 20 nM CPT, ATP luminescence, 48 h | Potency, µM (doses to about 46.2 µM), inactives show at the highest dose activity change, negative = growth inhibition, most hits filed as inhibitors | actives 12% (n = 420,000) | AID 686979, 2013; also: nearly all actives have a fitted effect of over 55% in size
#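 Chicken DT40 Tdp1-/- cells complemented with human TDP1, 400 cells/well, exposed to compounds plus 20 nM camptothecin for at least 48 h at 37 C; viability read as ATP content by CellTiter-Glo luminescence.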
# Starred values were filed as active, the others as inactive; i = inactive; ? = inconclusive; · = not tested or not shown; [ ] = another dose, or the depositor's remark. Calls follow the shape of the dose curve; as a rule, active = well fitted curve in the direction sought with a large enough effect; inconclusive = small, poorly fitted or top-dose-only effect, or another doubt; inactive = no such curve, though single readings can be large; an effect the other way counts as inactive or inconclusive. Unless noted, % is scaled to controls: 0 for no effect and ±100 for the full control effect; potency is read from the fitted curve at half-maximal effect.
SMILES,KB-V1 MDR tox,KB-3-1 cytotox,HT1080NT lethal,DT40 TDP1 no CPT,HT1080 IDH1KD tx,TDP1 cell CPT
CC(=O)N1c2c(cc(Br)cc2S(=O)(=O)Nc2ccccc2C)CC1C (stereo unspecified),i,i,·,?,·,?
CCc1c(C)sc2nc3c(C(=O)N4CCOCC4)cc(C(=O)c4ccccc4O)cn3c(=O)c12,i,i,-21.4%,14.6µM*,-8.8%,23.1µM*
CN1CCN(c2nc(-c3ccccc3)nc(-c3ccc(F)cc3)c2C#N)CC1,i,i,-0.5%,?,3.9%,?
CCN(CC(=O)NCc1cccs1)C(=O)c1cccc(S(=O)(=O)Nc2ccc(OC)cc2)c1,i,i,-4.3%,-16.8%,-0.5%,-21.7%
Cc1ccc(C)c(C(=O)N(Cc2nc(-c3ccc(Cl)cc3)no2)C(C)C)c1,i,i,-0.2%,18.4µM*,-18.0%,?
COCCNC(=O)C1CCCN(C(=O)c2ccc3c(c2)C(C)(C)CCC3(C)C)CC1 (stereo unspecified),i,i,-19.4%,?,-0.3%,13µM*
CC1(C)Oc2ccc3ccc(=O)oc3c2C[C@H]1O[C@@H]1O[C@H](CO)[C@@H](O)[C@H](O)[C@H]1O,i,i,1.0%,1.7%,10.3%,-11.7%
COc1cc2c(cc1OC)C(c1ccccc1)=NCC2,i,i,-8.9%,?,-14.1%,8.4%[9.04 µM]
COc1cc(C(=O)NCc2ccc(C)cc2)ccc1OC(F)F,23.1µM*,i,3.3%,-19.8%,-5.0%,-18.5%
CCNC(=O)C1(C)CCCN(C(=O)c2cc(OC)ccc2Br)C1 (stereo unspecified),i,i,15.2%,0.1%,1.3%,4.1%
CCOc1ccc(C2NC(=O)c3c(COC)cc(C)nc3N2Cc2ccccc2)cc1OC (stereo unspecified),i,i,·,-28.1%,·,-13.6%
COc1ccc(-c2ccc3[nH]c4c(c3c2)CCN2C(=O)[C@@H]([C@H](C)O)[C@@H](N(C)C(=O)Nc3ccc(F)cc3)C[C@@H]42)cc1,16.4µM*,i,?,11.6µM*,?,?
Cc1ccc2nc(/C(C#N)=C/c3ccc(-c4cccc([N+](=O)[O-])c4)o3)[nH]c2c1,i,i,-1.9%,?,13.3%,?
O=C(CN1C(=O)COc2ccc(S(=O)(=O)NC3CCCC3)cc21)Nc1ccc(Cl)cc1F,i,i,·,?,·,?
CC(C)(C)c1cccc(Cn2nnc3ccccc32)c1O,i,i,?,20.6µM*,-1.1%,29.1µM*
COc1cc2oc(=O)cc(-c3ccc(-c4ccc(N(C)C)cc4)cc3)c2c(OC)c1OC,i,i,-2.1%,?,-5.1%,?
COc1ccc(NC(=O)c2cc3c(=O)n(Cc4cccs4)ccc3nc2C)cc1,i,i,·,?,·,?
CCc1ccc(NC(=O)C2CCN(S(=O)(=O)c3c(C)noc3/C=C\c3ccc(OC)cc3)CC2)cc1,·,·,·,5.17µM*,·,8.2µM*
Cc1ccc(-n2cc(-c3ccccc3)c3c(NC4CCCC4)ncnc32)cc1,·,·,·,23.1µM*,·,?
CC(C)CCNC(=O)C1CCN(c2nc3ccc(Cl)cc3[nH]2)CC1,i,i,·,?,·,?
